Data: PubChem BioAssay (Tox21)
Records with an inconclusive call do not appear. Calls of active or inactive are those of the source. Calls follow the shape of the dose curve; as a rule, active = well fitted curve in the direction sought with a large enough effect in the repeat runs; inconclusive = weak or mixed curves; inactive = no such curve, though single readings can be large; an effect the other way counts as inactive or inconclusive.

Columns and labels:
[1] = A CellTox Green Cytotoxicity Assay to monitor cytotoxicity in HEK293 cells - 40 hour (AID 1224871); also: nearly all actives have a fitted effect of over 45% in size; also: potency is read from the fitted curve at half-maximal effect
Outline: (§1)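 Tox21 screen in HEK293: membrane-impermeant cyanine dye fluoresces on binding dead-cell DNA; compound pinned 5 h post-seeding, plates held at 37 C, signal read repeatedly through 40 h.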

[2] = qHTS RealTime-Glo MT Cell Viability Assay in HEK293 cells - 16 hour (AID 1224872); also: nearly all actives have a fitted effect of over 50% in size; also: potency is read from the fitted curve at half-maximal effect
Outline: (§2)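 Assay medium contained NanoLuc luciferase plus cell-permeant prosubstrate, added with HEK293 cells at 600 cells/well. After 5 h at 37 C/5% CO2 compounds were added; plates stayed at 37 C for 40 h with serial luminescence reads.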

[3] = qHTS RealTime-Glo MT Cell Viability Assay in HEK293 cells - 40 hour (AID 1224874); details: RealTime-Glo luminescence; max response: active compounds read low; also: nearly all actives have a fitted effect of over 50% in size; also: potency is read from the fitted curve at half-maximal effect
Outline: (§3)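 HEK293 + NanoLuc + prosubstrate, 600 cells/well; 5 h, 37 C/5% CO2; compound 23 nL in DMSO by pintool; 37 C; luminescence read at 0, 8, 16, 24, 32 and 40 h time points.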

[4] = A CellTox Green Cytotoxicity Assay to monitor cytotoxicity in HEK293 cells - 24 hour (AID 1224875); also: series mostly up to about 77 µM; nearly all actives have a fitted effect of over 45% in size
Outline: as §1

[5] = A CellTox Green Cytotoxicity Assay to monitor cytotoxicity in HepG2 cells - 16 hour (AID 1224876); also: nearly all actives have a fitted effect of over 45% in size; also: potency is read from the fitted curve at half-maximal effect
Outline: (§4)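 Measurements at 0, 8, 16, 24, 32 and 40 h of treatment captured CellTox Green fluorescence in HepG2 cells that had been co-plated with reagent and preincubated 5 h at 37 C/5% CO2.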

[6] = qHTS RealTime-Glo MT Cell Viability Assay in HepG2 cells - 32 hour (AID 1224877); also: nearly all actives have a fitted effect of over 55% in size
Outline: (§5)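 qHTS, HepG2, 600 cells/well, RealTime-Glo (NanoLuc + prosubstrate) added with cells; 5 h preincubation; DMSO compound addition; 37 C; luminescence at 0/8/16/24/32/40 h.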

[7] = A CellTox Green Cytotoxicity Assay to monitor cytotoxicity in HepG2 cells - 24 hour (AID 1224878); also: nearly all actives have a fitted effect of over 45% in size; also: potency is read from the fitted curve at half-maximal effect
Outline: as §4

[8] = A CellTox Green Cytotoxicity Assay to monitor cytotoxicity in HepG2 cells - 40 hour (AID 1224879); also: nearly all actives have a fitted effect of over 40% in size; also: potency is read from the fitted curve at half-maximal effect
Outline: as §4

[9] = A CellTox Green Cytotoxicity Assay to monitor cytotoxicity in HEK293 cells - 32 hour (AID 1224881); also: nearly all actives have a fitted effect of over 40% in size
Outline: as §1

[10] = A CellTox Green Cytotoxicity Assay to monitor cytotoxicity in HepG2 cells - 0 hour (AID 1224882); also: nearly all actives have a fitted effect of over 35% in size; also: potency is read from the fitted curve at half-maximal effect
Outline: as §4

[11] = A CellTox Green Cytotoxicity Assay to monitor cytotoxicity in HepG2 cells - 32 hour (AID 1224883); also: nearly all actives have a fitted effect of over 50% in size; also: potency is read from the fitted curve at half-maximal effect
Outline: as §4

[12] = A CellTox Green Cytotoxicity Assay to monitor cytotoxicity in HEK293 cells - 8 hour (AID 1224884); also: nearly all actives have a fitted effect of over 35% in size; also: potency is read from the fitted curve at half-maximal effect
Outline: as §1

[13] = qHTS RealTime-Glo MT Cell Viability Assay in HEK293 cells - 24 hour (AID 1224886); also: nearly all actives have a fitted effect of over 50% in size; also: potency is read from the fitted curve at half-maximal effect
Outline: as §2

[14] = A CellTox Green Cytotoxicity Assay to monitor cytotoxicity in HEK293 cells - 16 hour (AID 1224888); also: nearly all actives have a fitted effect of over 35% in size
Outline: as §1

[15] = qHTS RealTime-Glo MT Cell Viability Assay in HepG2 cells - 0 hour (AID 1224889); also: nearly all actives have a fitted effect of over 50% in size; also: potency is read from the fitted curve at half-maximal effect
Outline: as §5

[16] = A CellTox Green Cytotoxicity Assay to monitor cytotoxicity in HepG2 cells - 8 hour (AID 1224890); also: nearly all actives have a fitted effect of over 45% in size; also: potency is read from the fitted curve at half-maximal effect
Outline: as §4

[17] = qHTS RealTime-Glo MT Cell Viability Assay in HepG2 cells - 16 hour (AID 1224885); also: nearly all actives have a fitted effect of over 50% in size
Outline: as §5

[18] = qHTS RealTime-Glo MT Cell Viability Assay in HEK293 cells - 8 hour (AID 1224887); also: nearly all actives have a fitted effect of over 50% in size; also: potency is read from the fitted curve at half-maximal effect
Outline: as §3

[19] = qHTS RealTime-Glo MT Cell Viability Assay in HepG2 cells - 8 hour (AID 1224873); also: nearly all actives have a fitted effect of over 55% in size
Outline: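 HepG2 cells (600/well) mixed with RealTime-Glo MT reagent, settled 5 h at 37 C/5% CO2 before compound addition. Nonlytic NanoLuc luminescence from viable-cell prosubstrate reduction read repeatedly during 40 h treatment at 37 C.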

[20] = qHTS RealTime-Glo MT Cell Viability Assay in HEK293 cells - 0 hour (AID 1224880); also: nearly all actives have a fitted effect of over 45% in size; also: potency is read from the fitted curve at half-maximal effect
Outline: as §3
% is scaled to controls: 0 for no effect and ±100 for the full control effect.

Nc1ccc(N=Nc2ccccc2)c(N)c1
active: Potency [2] 42.7 µM | Potency [3] 38.1 µM | Potency [13] 42.7 µM
inactive: Potency [1] | Potency [4] | Potency [5] | Potency [6] | Potency [7] | Potency [8] | Potency [9] | Potency [10] | Potency [11] | Potency [12] | Potency [14] | Potency [15] | Potency [16]

CCCCCCCCC(CCCCCC)C(=O)O (stereo not drawn)
inactive: Potency [1] | Potency [2] | max response [3] -3.96% | Potency [4] | Potency [5] | Potency [6] | Potency [9] | Potency [12] | Potency [17] | Potency [13] | Potency [18] | Potency [14] | Potency [15] | Potency [16]
active: Potency [7] 61.6 µM | Potency [8] 61.6 µM | Potency [11] 61.6 µM

Clc1cc(Cl)nc(Cl)n1
inactive: Potency [1] | Potency [2] | Potency [19] | Potency [5] | Potency [6] | Potency [7] | Potency [8] | Potency [20] | Potency [9] | Potency [10] | Potency [11] | Potency [12] | Potency [17] | Potency [13] | Potency [18] | Potency [14] | Potency [15] | Potency [16]

CC(C)Nc1cccnc1N1CCN(C(=O)c2cc3cc(NS(C)(=O)=O)ccc3[nH]2)CC1
inactive: Potency [1] | Potency [2] | max response [3] -29% | Potency [4] | Potency [5] | Potency [6] | Potency [7] | Potency [8] | Potency [9] | Potency [10] | Potency [11] | Potency [12] | Potency [17] | Potency [13] | Potency [18] | Potency [14] | Potency [16]
active: Potency [20] 9.52 µM | Potency [15] 3.38 µM

Cc1cccc(O)c1N
inactive: Potency [1] | Potency [2] | Potency [19] | Potency [5] | Potency [6] | Potency [7] | Potency [8] | Potency [20] | Potency [9] | Potency [10] | Potency [11] | Potency [12] | Potency [17] | Potency [13] | Potency [18] | Potency [14] | Potency [15]

CS(=O)(=O)c1ccc(-c2cn3ccccc3n2)cc1
inactive: Potency [1] | Potency [2] | Potency [4] | Potency [5] | Potency [6] | Potency [20] | Potency [10] | Potency [12] | Potency [14] | Potency [15]

O=C(OCC(O)CO)c1ccccc1Nc1ccnc2cc(Cl)ccc12 (stereo not drawn)
inactive: Potency [1] | Potency [7] | Potency [8] | Potency [20] | Potency [9] | Potency [12] | Potency [14]
active: Potency [2] 8.49 µM | Potency [3] 8.49 µM | Potency [11] 9.52 µM | Potency [13] 7.56 µM | Potency [18] 8.49 µM

CC(C)=CCC/C(C)=C/CC/C(C)=C/C(=O)OCC(=O)[C@@]1(O)CC[C@H]2[C@@H]3CCC4=CC(=O)C=C[C@]4(C)[C@H]3[C@@H](O)C[C@@]21C
inactive: Potency [1] | Potency [4] | Potency [5] | Potency [7] | Potency [20] | Potency [9] | Potency [10] | Potency [11] | Potency [12] | Potency [14] | Potency [15] | Potency [16]
active: Potency [2] 5.35 µM | Potency [3] 4.25 µM | Potency [13] 4.25 µM | Potency [18] 6.01 µM

CC1(C)[C@@H](OC(=O)CCC(=O)O)CC[C@]2(C)[C@H]3C(=O)C=C4[C@@H]5C[C@@](C)(C(=O)O)CC[C@]5(C)CC[C@@]4(C)[C@]3(C)CC[C@@H]12
inactive: Potency [1] | Potency [2] | max response [3] 10.8% | Potency [4] | Potency [5] | Potency [6] | Potency [7] | Potency [8] | Potency [20] | Potency [9] | Potency [10] | Potency [11] | Potency [12] | Potency [17] | Potency [13] | Potency [18] | Potency [14] | Potency [15] | Potency [16]

Cc1c(C)c2c(c(C)c1OC(=O)CCC(=O)OCCO)CC[C@@](C)(CCC[C@H](C)CCC[C@H](C)CCCC(C)C)O2
inactive: Potency [1] | Potency [2] | max response [3] -18.9% | Potency [4] | Potency [5] | Potency [6] | Potency [7] | Potency [8] | Potency [20] | Potency [9] | Potency [10] | Potency [11] | Potency [12] | Potency [13] | Potency [18] | Potency [14] | Potency [15] | Potency [16]

CCC(C)COC(=O)CC(C)C (stereo not drawn)
active: Potency [7] 54.9 µM | Potency [8] 49 µM | Potency [11] 54.9 µM
inactive: Potency [1] | Potency [2] | Potency [4] | Potency [6] | Potency [20] | Potency [9] | Potency [13] | Potency [18] | Potency [14] | Potency [15] | Potency [16]

N#CCc1ccc(Cl)cc1Cl
inactive: Potency [1] | Potency [2] | max response [3] -14.5% | Potency [4] | Potency [5] | Potency [6] | Potency [7] | Potency [8] | Potency [20] | Potency [9] | Potency [10] | Potency [11] | Potency [12] | Potency [17] | Potency [13] | Potency [18] | Potency [14] | Potency [15] | Potency [16]

O=C1c2ccccc2C(=O)N1CCc1noc(-c2ccc(CN3CCCCCC3)s2)n1
inactive: Potency [4] | Potency [6] | Potency [20] | Potency [15]
active: Potency [1] 40 µM | Potency [2] 22.5 µM | Potency [3] 20.1 µM | Potency [5] 20.1 µM | Potency [7] 31.8 µM | Potency [8] 35.7 µM | Potency [10] 35.7 µM | Potency [11] 35.7 µM | Potency [12] 35.7 µM | Potency [13] 35.7 µM | Potency [18] 35.7 µM | Potency [16] 31.8 µM

CCCCCC[C@@H](O)C/C=C\CCCCCCCC(=O)O
inactive: Potency [1] | Potency [2] | max response [3] 13.2% | Potency [4] | Potency [5] | Potency [6] | Potency [7] | Potency [8] | Potency [20] | Potency [9] | Potency [10] | Potency [11] | Potency [12] | Potency [17] | Potency [13] | Potency [18] | Potency [14]
